Compound activity deposited in PubChem by several laboratories.
IDE act = boosts human insulin-degrading enzyme activity in HEK cells. FAbeta-B cleavage, fluorescence polarization; 0% vehicle, 100% cell-free pure enzyme wells. activation, % at 5.96 µM. actives 0.073% (n = 340,000);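 active = activation above the mean of all tested compounds plus 3 SD, set per screening campaign, cut at about 17% in these data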
Target sequence (P14735 whole entry, looked up): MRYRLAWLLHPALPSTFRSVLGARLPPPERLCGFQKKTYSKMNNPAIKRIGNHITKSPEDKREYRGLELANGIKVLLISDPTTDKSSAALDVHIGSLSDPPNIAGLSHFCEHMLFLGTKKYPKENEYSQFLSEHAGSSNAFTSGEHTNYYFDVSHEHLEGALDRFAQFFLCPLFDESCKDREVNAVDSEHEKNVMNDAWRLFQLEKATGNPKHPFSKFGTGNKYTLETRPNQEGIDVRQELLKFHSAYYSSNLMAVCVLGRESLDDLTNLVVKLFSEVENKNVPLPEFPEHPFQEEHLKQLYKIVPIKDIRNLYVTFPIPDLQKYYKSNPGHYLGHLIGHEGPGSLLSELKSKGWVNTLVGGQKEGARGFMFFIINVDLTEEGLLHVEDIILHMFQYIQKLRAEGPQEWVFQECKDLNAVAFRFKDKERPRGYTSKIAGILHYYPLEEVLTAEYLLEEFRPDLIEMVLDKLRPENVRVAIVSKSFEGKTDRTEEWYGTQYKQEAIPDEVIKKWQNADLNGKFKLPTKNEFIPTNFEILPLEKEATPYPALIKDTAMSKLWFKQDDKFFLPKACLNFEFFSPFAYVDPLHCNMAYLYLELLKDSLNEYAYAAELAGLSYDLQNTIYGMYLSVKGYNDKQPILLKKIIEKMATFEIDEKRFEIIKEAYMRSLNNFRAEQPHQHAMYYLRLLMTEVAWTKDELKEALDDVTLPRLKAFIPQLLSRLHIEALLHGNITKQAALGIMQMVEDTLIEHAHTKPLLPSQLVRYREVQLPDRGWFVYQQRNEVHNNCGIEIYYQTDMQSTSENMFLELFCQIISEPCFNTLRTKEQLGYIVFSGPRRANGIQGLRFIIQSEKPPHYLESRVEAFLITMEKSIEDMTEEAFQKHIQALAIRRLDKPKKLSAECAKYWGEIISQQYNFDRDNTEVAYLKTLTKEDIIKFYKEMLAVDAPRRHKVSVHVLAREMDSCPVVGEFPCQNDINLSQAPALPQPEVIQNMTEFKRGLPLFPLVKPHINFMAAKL
ALR H2O2 inh = human ALR oxidase inhibition via reduced H2O2 | P55789 | purified ALR, DTT oxidation, H2O2 HRP-luminol luminescence | inhibition, % (no concentration beside the values) | actives 3.8% (n = 290,000);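 active = mean replicate inhibition above about 79%, with every replicate also reaching it, limit read from the data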
IDE inh = inhibits human insulin-degrading enzyme in HEK cells; FAbetaB cleavage, fluorescence polarization; inhibition, % at 5.59 µM; actives 0.41% (n = 320,000); AID 434962;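 active = percent inhibition above the average of all tested compounds plus 3 SD, set per screening campaign, cut at about 16% in these data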;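 also: IDE supplied by intact live HEK cells; FP after avidin binding of uncleaved biotin substrate so inhibition keeps polarization high; 0% = DMSO wells and 100% = 60 µM reference IDE inhibitor Ii1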
CaV13 ICDI inh = Disruptors of the CACNA1D IQ motif to Ca2+-dependent inactivation inhibitor domain association, primary screening, Förster resonance energy transfer in intact living …; AID 743397; actives 0.098% (n = 340,000); inhibition, % at 12.3 µM; HEK cells, CFP/YFP FRET ICDI-IQ, plate reader, 10 min; percent FRET-ratio fall versus neutral wells;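 active = mean replicate inhibition of at least 30% and at least 1% of replicates passing that level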;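 also: 0% = median of the neutral control wells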
PolyA inhibitor = inhibitors of polyadenylation in S. cerevisiae; S. cerevisiae SKY197-pL101 polyadenylation reporter, beta-gal luminescence; efflux-impaired pdr1/pdr3 knockout yeast; score 100 = 6 SD above DMSO; activity score, % at 12 µM; actives 0.02% (n = 300,000);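 active = lowest replicate activity score at least 50, where 100 means six control SD above control mean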;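 also: yeast exposed to compound for 9 h at 30 °C; higher score means more reporter readthrough which indicates perturbed polyadenylation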
PfM18AAP inh = blocks P. falciparum M18 aspartyl aminopeptidase; recombinant PfM18AAP, H-Glu-NHMec fluorogenic cleavage; inhibition, % at 7.35 µM; actives 1.2% (n = 290,000);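 active = inhibition above the campaign mean inhibition over all tested compounds plus 3 SD, cut at about 28% in these data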;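 also: 0% = plate median of test compound wells and 100% = 2 mM ZnCl2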
* marks the source's active call; other numbers are inactive results; · = no result given. Hits are enriched below; roughly 4.1% of the tested compounds scored in any of these assays.

SMILES	IDE act	ALR H2O2 inh	IDE inh	CaV13 ICDI inh	PolyA inhibitor	PfM18AAP inh
CN(C)c1ncc(S(=O)(=O)c2ccccc2)c(=O)[nH]1	2	·	0	-20	8	3
CC(CCC(=O)NN)C1CCC2C3CCC4CC(O)CCC4(C)C3CCC12C (stereo unspecified)	4	·	·	-7	·	·
Cc1csc(NC(=O)CSc2nc3ccccc3c(=O)[nH]2)n1	-1	99*	11	-5	11	4
COc1ccc(Cl)cc1-c1cc(C(=O)NC2CCCCC2)[nH]n1	·	·	·	-5	·	·
OC(COC1CCCCC1)CN1CCN(c2ccccc2)CC1 (stereo unspecified)	-1	92*	7	-3	·	0
O=C(NCCCO)C(=O)NCC(c1ccc2c(c1)OCO2)N1CCN(c2ccc(F)cc2)CC1 (stereo unspecified)	5	35	5	-4	9	0
CC(C)OC(=O)CSc1nc(Cc2ccccc2)nc2ccccc12	0	86*	1	-4	-12	0
COc1ccc(Cl)cc1NC(=O)C1Cc2ccccc2CN1S(C)(=O)=O (stereo unspecified)	8	1	6	-7	5	28*
Cc1ccc(S(=O)(=O)N2CCOCC2)cc1C(=O)Nc1ccc(-c2cn3ccsc3n2)cc1	-15	-23	20*	-5	3	4
Oc1[nH]c2ccccc2c1C1=NCCCC1	2	98*	-1	-8	-7	3
Cc1ccc(C(=O)O/N=C(\N)c2ccccn2)c(Cl)c1	0	91*	4	-22	16	1
Cn1ccnc1C(=O)c1cccc(Br)c1	0	-2	0	-2	-5	3
COc1cc(/C=C2/C(=O)NN(c3ccc(Cl)c(Cl)c3)C2=O)cc([N+](=O)[O-])c1O	0	98*	2	-19	5	14
O=C(NC1CCCCC1)c1ccc(-c2cccc([N+](=O)[O-])c2)o1	6	94*	-4	-5	3	-9
Oc1ccc(/C=C/c2cnccn2)cc1	4	83*	1	-6	13	0
Cc1c(NC(=O)c2cccc(NC(=O)Cc3ccccc3F)c2)c(=O)n(-c2ccccc2)n1C	1	4	-2	-3	·	·
CC1(c2ccc(O)cc2)NC(=O)N(c2ccccc2)N1 (stereo unspecified)	-2	98*	5	-2	7	12
COc1cc(C(=O)N/N=C/c2ccc(OC(=O)c3ccccc3Cl)c(OC)c2)ccc1O	-2	14	·	·	-1	3
CC1(C)CC(CC(=O)Nc2ccccn2)C(=O)O1 (stereo unspecified)	2	-6	8	-4	6	0
Cn1c(=O)c2c(nc(CN3CCN(c4ccccc4)CC3)n2Cc2ccccc2Cl)n(C)c1=O	2	·	·	-6	-17	5
CCCc1cc(C(=O)N2CCCC(N3CCN(c4ccc(F)cc4)CC3)C2)no1 (stereo unspecified)	5	98*	-1	-7	3	-4
CCc1noc(C)c1C(=O)N1CC(C)SC1=Nc1ccc(Cl)cc1 (stereo unspecified)	1	·	-8	-17	·	·
CCN(CCNC(=O)C1CCN(Cc2nc(-c3ccc(Cl)cc3)oc2C)CC1)c1ccccc1	5	98*	-4	-4	-1	-9
Cc1ccccc1NC(=O)Nc1cccs1	1	65	0	-6	13	15
CC1=CC(=O)C=C(C)C1=NOC(=O)/C=C\c1ccccc1	3	98*	-8	-5	-3	14
SMILES	IDE act	ALR H2O2 inh	IDE inh	CaV13 ICDI inh	PolyA inhibitor	PfM18AAP inh
CCOC(=O)C(=NCCCN1CCOCC1)NNc1cccc(C(F)(F)F)c1	-3	98*	0	·	17	-2
O=C(O)c1cc(S(=O)(=O)N2CCN(C(c3ccccc3)c3ccccc3)CC2)ccc1Cl	4	87*	4	-7	-16	3
S=c1[nH]nc(CCc2ccccc2)n1-c1ccccc1	3	-3	3	-3	-17	21
Cc1nc2c(C)cccc2c(SC(=N)N)c1CC=C(Cl)Cl	6	8	-2	-5	-7	-4
Cc1ccc(S(=O)(=O)Nc2ccccc2C(C(=O)OC(C)(C)C)C(=O)OC(C)(C)C)cc1	·	·	·	-11	·	·
CCCOc1ccc(C(C)=O)cc1CSc1nc(O)cc(=O)[nH]1	5	99*	-1	-6	-3	-1
Nc1nc(SCC(=O)Nc2ncc(C(F)(F)F)cc2Cl)n[nH]1	0	10	-1	15	-4	28*
O=C(Cc1cn(Cc2ccccc2)c2ccccc12)Nc1ccc(Oc2cccnc2)cc1	·	·	·	-12	·	·
CC#CC#Cc1cccc(=O)o1	1	0	-4	-3	-8	-6
O=C(C=Cc1ccc(OCc2ccccc2)cc1)c1c(F)cccc1F	·	·	·	-6	·	·
O=C(NNc1ccccc1[N+](=O)[O-])Nc1ccccc1	-1	-1	-2	-8	11	11
O=C(NNC1=C(C(=O)C(F)(F)F)CCC1)c1ccccc1O	6	87*	-8	-4	3	27
CCc1ccc(OCC(=O)OC(C)C(=O)Nc2ccc(Cl)cn2)cc1 (stereo unspecified)	3	-10	-2	-5	·	·
CC(=O)Oc1ccc(C(=O)c2ccccc2)c(OC(C)=O)c1	3	98*	5	-5	-6	3
C#CCOCCOCCOCCNc1nc(N2CCN(C(=O)CCCCCCCCCCNC(=O)[C@H]([C@@H](C)CC)n3cc(CCCCCN)nn3)CC2)nc(N2CCN(C(=O)CCCCCCCCCCNC(=O)[C@H]([C@@H](C)CC)n3cc(CCCCN=C(N)N)nn3)CC2)n1	51*	2	-5	·	·	·
CCN(CC)c1ccc(C(=O)NN)cc1	3	2	-3	3	-1	-27
COc1ccc(/C=N/NC(=O)C2c3ccccc3Oc3ccccc32)c(OC)c1	-6	41	2	-5	2	3
O=C(CSc1nnc(CNC(=O)c2cccc(C(F)(F)F)c2)o1)NC1CCCCC1	4	-12	3	-6	13	3
CCC(C)[C@H](N)c1nnc(SCC(=O)c2ccc(Cl)cc2)o1 (stereo partly specified)	7	98*	-3	-3	4	1
Cc1ccc(S(=O)(=O)N2[C@@H](c3ccc(Cl)cc3)C(C(=O)O)=CC[C@H]2c2ccc(Cl)c(Cl)c2)cc1	1	88*	3	-10	·	·
O=c1c(Cc2ccc(F)cc2)c(O)ccn1CCc1ccccn1	0	·	10	11	9	2
CCc1c(C(=O)NCc2cnn(C)c2)csc1C	-5	98*	0	-7	-2	-8
C=C(C)CNC(=S)N/N=C/c1ccco1	7	·	-2	0	-2	2
O=S(=O)(N[C@H](CO)c1ccccc1)c1ccc(Br)cc1F	0	·	·	-7	·	·
C=CC[n+]1c(C)csc1Nc1cccc(Br)c1	0	97*	2	-6	12	3
CCOC(=O)CSc1n[nH]c(NC(=O)CC)n1	1	·	3	-1	9	-3
Cc1cc(C)c(C#N)c(SCC(=O)Nc2ccc(S(=O)(=O)Nc3onc(C)c3C)cc2)n1	5	96*	-4	2	0	-2
